Source: PubChem BioAssay AID588342 (National Center for Advancing Translational Sciences (NCATS), 2011)
Values joined by “and” are separate entries in the source; they are usually repeats but may differ in a detail not shown here. Identical values can stand only once. About 25,000 (6.9%) of roughly 360,000 compounds were called active. Another 9% or so got no clear call; they are omitted. This is one part of a sample in which actives are shown more often than they occur. Values without a mark were called inactive. The call rests on the fitted dose curve; in most records, active means well fitted inhibition curve with a large enough effect; inconclusive means small, poorly fitted or top-dose-only effect; inactive means flat fitted curve, though single readings scatter.

Target: Luciferin 4-monooxygenase (Photinus pyralis) (UniProt P08659)
Sequence (P08659 whole entry, looked up): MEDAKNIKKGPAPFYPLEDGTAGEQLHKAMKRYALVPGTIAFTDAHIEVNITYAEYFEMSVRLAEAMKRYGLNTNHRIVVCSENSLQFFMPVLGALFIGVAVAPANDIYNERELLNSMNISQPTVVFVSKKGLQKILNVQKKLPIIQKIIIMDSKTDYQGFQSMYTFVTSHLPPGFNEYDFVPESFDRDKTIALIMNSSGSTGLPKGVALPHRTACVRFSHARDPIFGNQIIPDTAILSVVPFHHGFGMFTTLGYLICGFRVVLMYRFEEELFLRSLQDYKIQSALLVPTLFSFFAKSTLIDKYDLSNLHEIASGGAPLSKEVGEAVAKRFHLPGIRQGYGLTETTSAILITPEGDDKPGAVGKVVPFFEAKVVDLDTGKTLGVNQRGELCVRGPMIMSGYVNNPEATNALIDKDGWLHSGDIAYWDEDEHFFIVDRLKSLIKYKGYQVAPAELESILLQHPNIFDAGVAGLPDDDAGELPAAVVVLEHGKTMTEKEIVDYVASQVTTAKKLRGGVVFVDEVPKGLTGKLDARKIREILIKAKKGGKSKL
Test: qHTS profiling assay for firefly luciferase inhibitor/activator using purifed enzyme and Km concentrations of substrates (counterscreen for miR-21 project); further: nearly all actives have a fitted effect of over 55% in size;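 on activity change, negative = inhibition: plate controls were vehicle for no effect and reference inhibitor for full effect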
Details: purified FLuc, luminescence inhibition; series mostly up to 57.5 µM; activity change, negative = inhibition: at the top concentration
Summary of the method: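 Biochemical qHTS of compounds, final roughly 60 µM downward over six points, against 10 nM purified firefly luciferase using Km concentrations of substrates (10 uM D-luciferin, 10 uM ATP) in Tris acetate pH 7.5 buffer; luminescence output.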
Potency means the concentration at half of the fitted maximal effect.

SMILES | activity change, negative = inhibition | Potency
Cc1ccc(S(=O)(=O)NCCC(=O)NCc2ccc(Cl)cc2)cc1C | 1.46% | 
Cc1c(C(=O)Nc2ccccn2)oc2ccc(Br)cc12 |  | 2.13 µM (active)
COc1ccc(-n2nc(C(=O)NCCc3ccc(Cl)cc3)c3c4ccccc4n(C)c3c2=O)cc1Cl | -1.63% | 
Cc1ccc(CNC(=O)Cc2cn(C)c3ccccc23)cc1 |  | 15.1 µM (active)
O=C(Oc1ccc(F)cc1)N1CCOCC1 | -0.597% | 
CCn1cc(C(=O)NCc2ccc(C)cc2)c(=O)c2cc(S(=O)(=O)N3CCc4ccccc4C3)ccc21 | -5.12% | 
Cc1nc(C)c2c(c1C(F)(F)F)-c1ccccc1C2(F)F | -3.1% | 
Cc1ccc(Cl)cc1N1CCN(C(=O)c2cnc3c(-c4ccc(F)cc4)c(C)nn3c2C)CC1 | 0.594% | 
NCCCCCC(=O)N/N=C/c1ccc2nccnc2c1 | -0.587% | 
O=C(NCc1ccccc1)c1cc(-c2cccc(Cl)c2)on1 | 2.29% | 
Cc1ccc(-n2c(SCC(=O)N3CCC(C(=O)O)CC3)nc3ccccc3c2=O)cc1C |  | 13.5 µM (active)
O=C(Nc1ccc(Oc2ccccc2)cc1)c1ccco1 |  | 5.36 µM (active)
Cc1cc(C)cc(NC(=O)CCCc2nc(-c3ccccc3Cl)no2)c1 | 5.49% | 
CCOC(=O)c1c(C)[nH]c(C)c1S(=O)(=O)NCC(=O)NCc1cccc(C)c1 | -1.22% | 
Cc1ccc(S(=O)(=O)c2cn(Cc3ccccc3)c3cc(N4CCCC4)c(F)cc3c2=O)c(C)c1 | -2.49% | 
CC(=O)c1ccc(NC(=O)CSc2nnc(NC(=O)Nc3ccccc3)s2)cc1 |  | 0.478 µM (active)
COC1=C(N2CCOCC2)C(=O)c2ccccc2C1=O | -3.41% | 
CCOc1ccc(CCNC(=O)c2c(C)oc3ncn(C)c(=O)c23)cc1 | -15.7% | 
O=C(Nc1cccc(-c2nc3ccccc3[nH]2)c1)c1ccc(C(=O)Nc2cccc(-c3nc4ccccc4[nH]3)c2)cc1 |  | 12 µM (active)
CC(=O)N1CCc2cc(Br)cc(S(=O)(=O)CCC(=O)NCCc3ccc(Cl)cc3)c21 | -10.7% | 
CC(=O)Nc1cccc(C(=O)OCC(=O)NCc2cc(C)c(O)c(C)c2)c1 |  | 15.1 µM (active)
Cc1cc(Nc2ccc(N3CCOCC3)cc2)c2cccc(C)c2n1 | -2.45% | 
COc1ccc(C2C(=O)N(C3CCCCCC3)CC(=O)N2CCc2ccc(Cl)cc2)cc1OC (configuration not stated) | 1.16% | 
O=S(=O)(NC1CC1)c1ccc(Cl)cc1 | -1.93% | 
O=C(CSc1nc2ccccc2[nH]1)c1cccs1 |  | 6.75 µM (active)
CC(C)(C)OC(=O)Nc1ccc([C@@H](NC(=O)OC(C)(C)C)C(=O)OC(C)(C)C)cc1 | 2.72% | 

SMILES | activity change, negative = inhibition | Potency
O=C(Nc1cccc(S(=O)(=O)Nc2ccc(Cl)cc2)c1)c1ccc2c(c1)OCCO2 |  | 16.9 µM (active)
CC(C)CN(C(=O)CSc1nncn1C)C1CCS(=O)(=O)C1 (configuration not stated) | 0.606% | 
CCCCC(=O)Nc1nnc(S(=O)(=O)N(C)Cc2ccco2)s1 | 1.16% | 
COc1cccc(N2CCN(CC(=O)Nc3ccnn3C3CCCC3)CC2)c1 | 3.51% | 
CC(C)Cc1nnc(NC(=O)CCc2ccccc2)s1 | -15.7% | 
CCCCn1c(N)c(N(CC)C(=O)c2ccc(N(C)S(=O)(=O)c3ccc(C)cc3)cc2)c(=O)[nH]c1=O | 3.09% | 
Cc1ccc(NC(=O)C(C)OC(=O)Cc2c[nH]c3ccccc23)cc1S(=O)(=O)N1CCOCC1 (configuration not stated) | -1.54% | 
COCCNC(=O)CSc1c(C)cnc2c1c(=O)n(C)c(=O)n2C | -1.51% | 
O=C(CCNS(=O)(=O)c1ccccc1)NCCSc1ccc(Br)cc1 | -0.614% | 
CCOC(=O)CCCN1CC(O)=C(c2nc3ccccc3s2)C1=N | 1.19% | 
Cc1cc(C)cc(NC(=O)C2CCCN2S(=O)(=O)c2cccc3cccnc23)c1 (configuration not stated) | 3.8% | 
O=C(/C=C\c1ccc2c(c1)OCO2)NC1(C(=O)Nc2ccc3c(c2)OCCO3)CCCCC1 | -3.09% | 
COc1ccc(CNC(=O)COc2ccccc2C(=O)c2cnn(-c3ccccc3)c2)cc1OC |  | 5.36 µM (active)
CCOC(=O)N1CCC(NC(=O)c2cnn3ccccc23)CC1 | -0.69% | 
O=C(Nc1ccc(CN2CCOCC2)cc1)c1cc(Cl)ccc1Cl | -1.52% | 
CCS(=O)(=O)n1nc(-c2ccccc2)nc1SCc1ccccc1 |  | 10.7 µM (active)
O=C(Nc1ccccc1Br)c1cc(CN2CCCC2)on1 | -18.8% | 
CCOC(=O)C1(Cc2ccccc2C)CCCN(C(=O)CCc2c(C)noc2C)C1 (configuration not stated) | -2.5% | 
COc1ccc(C(=O)CSc2nc(C)cc(C)n2)cc1[N+](=O)[O-] | -13.8% | 
CCOc1ccc(C(=O)Nc2cc(OC)ccc2OC)cc1 |  | 19 µM (active)
O=C(CSc1nnc(SCc2ccc(Cl)cc2)s1)N/N=C/c1ccccc1Cl |  | 6.01 µM (active)
Cc1sc2ncnc(SCC(=O)Nc3ccc(CN4CCCC4)cc3)c2c1C | 4.55% | 
CC(C)CNC(=O)COC(=O)/C=C/c1ccccc1[N+](=O)[O-] | -0.249% | 
Cc1cccc(N2CCN(S(=O)(=O)c3ccc4[nH]c5c(c4c3)CCCCC5)CC2)c1C | -0.0208% | 
Cc1cccc(-n2nc3c(c2NC(=O)c2cc4ccccc4o2)CS(=O)(=O)C3)c1 | -0.868% | 
O=C(c1cn(-c2ccccc2)nc1-c1cccnc1)N1CCN(S(=O)(=O)c2ccccc2F)CC1 | -17.1% | 

SMILES | activity change, negative = inhibition | Potency
O=C(OCC(=O)c1c[nH]c2ccccc12)c1cccc(O)c1 |  | 9.53 µM (active)
CC1(C)Cc2ccccc2/C(=C/C(=O)c2ccccc2)N1 | -0.311% | 
O=C(NNC(=S)Nc1ccc(Br)cc1Cl)c1ccco1 |  | 16.9 µM (active)
Brc1ccc(-c2noc(-c3ccccc3)n2)o1 |  | 2.13 µM (active) and 1.35 µM (active)
COc1ccc(CNc2nc(-c3ccc(Cl)cc3)nn2S(=O)(=O)c2ccc(C)cc2)cc1 | -0.551% | 
C/C(=N\O)C1(C)N(O)C(C)(C)C(c2ccc(Br)cc2)=[N+]1[O-] (configuration not stated) | -3.47% | 
O=C(CSc1nc(-c2cccc(F)c2)[nH]c1-c1ccccc1)Nc1ccc2c(c1)OCO2 | -13.3% | 
COCCCNC(=O)CNC(=O)c1nn(-c2ccc(OC)cc2)c(=O)c2ccccc12 | -0.501% | 
NNC(=O)c1cccc(COCC(F)(F)C(F)F)c1 | 6.5% | 
COc1ccc(-c2[nH]ncc2/C=N/NC(=O)c2cc(Br)ccc2O)c(OC)c1 | -10.2% | 
Cc1ccccc1CN1CCN(C(=O)c2cccc(F)c2)CC1 | 4.88% | 
Cc1ccc(-n2c(C)cc(C(=O)CN3C(=O)C(=O)N(C4CCCC4)C3=O)c2C)cc1 | -14.7% | 
COC(=O)C1[C@H]2SC(C)(C)C(C(=O)OC)N2C(=O)N1Cc1nc2ccccc2s1 (some centres not stated) | -2.91% | 
COc1ccc(-c2cn3ccc(C)cc3n2)cc1 |  | 0.19 µM (active)
COc1cc2c(cc1OC)CN(CC(=O)Nc1ccc(F)cc1)CC2 | 1.97% | 
Cc1ccccc1C(=O)NCc1nc(-c2ccc(Cl)cc2)no1 | -1.77% | 
CCC(CC)c1nnc(NC(=O)/C=C/c2ccco2)s1 | 2.36% | 
COc1ccc(N(CC(=O)NCCc2ccc(Cl)cc2)S(=O)(=O)c2c(C)nn(C)c2C)cc1 | -0.382% | 
c1ccc2c(c1)OCCOCCOCCO2 | 0.575% | 
COc1ccc(C(=O)Nc2ccc(C(=O)NCC3CCCO3)cc2)c(OC)c1OC (configuration not stated) | -1.51% | 
Cc1ccc(S(=O)(=O)NCCSc2ccccc2)cc1[N+](=O)[O-] | 6.22% | 
Cc1cccc(C(=O)Nc2ccc(-c3nc4ncccc4o3)cc2C)c1 | -1.32% | 
CCOC(=O)COc1cc(O)c2c(=O)cc(-c3ccccc3)oc2c1 | -14.3% | 
O=c1cc(CSc2ncn[nH]2)[nH]c2ccc(F)cc12 | 7.8% | 
Nc1nc(COC(=O)CCC(=O)c2ccc(Cl)cc2)nc(Nc2ccccc2)n1 | -5.03% | 
CN(C(=O)CSc1nnc(Nc2ccccc2)s1)C1CCS(=O)(=O)C1 (configuration not stated) |  | 16.9 µM (active)

SMILES | activity change, negative = inhibition | Potency
COC(=O)Cn1cnc2scc(-c3ccc(C)c(C)c3)c2c1=O | 6.57% | 
CC(C)N(Cc1nnc(-c2ccccc2Br)o1)C(=O)c1cc(Cl)nc2ccccc12 | 4.54% | 
CCCOC(=O)Nc1ccccc1C(N)=O | 3.69% | 
Cc1[nH]c2ccccc2c1C(=O)C(C)Sc1nnc(C2CC2)o1 (configuration not stated) | 1.18% | 
Oc1ccccc1N1CCN(c2ncnc3sc(-c4ccccc4)cc23)CC1 | -11.7% | 
CC(=O)Nc1ccc(S(=O)(=O)NC(C)C(=O)OCCOc2ccc(F)cc2)cc1 (configuration not stated) | -1.3% | 
Cc1oc(C)c2c(=O)cc(-c3ccc4c(c3)OCO4)cc(OC(=O)c3ccc(Cl)cc3)c12 |  | inactive
CCOc1ccccc1CNCc1c(C(=O)O)c(C)n(Cc2ccc(C)cc2)c1C | -2.11% | 
CCc1nc2cccnc2n1-c1ccc(CC(=O)Nc2c(C)cccc2C)cc1 | -0.458% | 
COc1ccc(/C=N/NC(=O)C2CC2)c(OC)c1OC | -6.25% | 
COc1cc(C(=O)NN(CCC#N)C2=NS(=O)(=O)c3ccccc32)cc(OC)c1OC | 3.16% | 
O=C(Cn1ncc(N2CCCC2)c(Br)c1=O)c1ccc(Cl)cc1 |  | 19 µM (active)
O=C(c1ccccc1)N1CCN(c2ccc([N+](=O)[O-])c(NCc3ccco3)c2)CC1 | 0.947% | 
CCCCn1c(SCc2ncc(-c3ccccc3)o2)nc2cc(S(N)(=O)=O)ccc21 | -17.5% | 
O=C(Nc1ccccc1N1CCN(C(=O)c2ccccc2)CC1)c1ccc2c(c1)OCO2 | 7.45% | 
CCc1ccc(NC(=O)c2nn(-c3ccc(C)cc3)c(=O)n(C)c2=O)cc1 | -1.09% | 
COc1ccc(CCNC(=O)c2cnc(Cl)c(Cl)c2)cc1 | -8.36% | 
Cc1ccc(C(=O)CSc2ccccc2C(=O)O)cc1 |  | 4.26 µM (active)
O=C(NCCS(=O)(=O)N1CCN(c2ccccc2)CC1)c1ccco1 | 2.07% | 
COc1cc(OC)cc(C(=O)NNC(=O)CCOc2ccccc2OC)c1 | 4.07% | 
COc1ccc2[nH]c(C(=O)N3CCN(C)CC3)c(C)c2c1 | -4.15% | 
COc1ccc(CCNC(=O)c2cnc3sc(N4CCCCCC4)nn3c2=O)cc1OC | -0.514% | 
CCOc1ccc(N(CC)S(=O)(=O)N2CCCC(C(=O)NCc3ccc(Cl)cc3)C2)cc1 (configuration not stated) | -15.9% | 
CCS(=O)(=O)N1Cc2ccccc2CC1C(=O)Nc1ccc(OC)cc1OC (configuration not stated) | 3.71% | 
